The campaign covered roughly 420,000 compounds. About 50,000 (12%) were called active. Entries that show only a call come without a potency. Not shown: some 26% with an inconclusive outcome. For the sample, actives were picked, then their nearest neighbours and some compounds at random. A number with no mark means an inactive call. Calls follow the shape of the dose curve; as a rule, active = well fitted inhibition curve with a large enough effect; inconclusive = small, poorly fitted or top-dose-only effect; inactive = flat fitted curve, though single readings scatter.

This note sets out measurements from PubChem BioAssay AID686979 (National Center for Advancing Translational Sciences (NCATS), 2013).
Potency is read from the fitted curve at half-maximal effect.

The nature of this experiment: qHTS for Inhibitors of human tyrosyl-DNA phosphodiesterase 1 (TDP1): qHTS in cells in presence of CPT. Also: nearly all actives have a fitted effect of over 55% in size. To be noted: chicken DT40 Tdp1-/-;hTDP1 cells + 20 nM CPT, ATP luminescence, 48 h; series mostly up to 46.2 µM. Summed up: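 Chicken DT40 Tdp1-/- cells stably complemented with human TDP1 were seeded at 400 cells/well in medium containing 20 nM camptothecin, exposed to pin-transferred compounds, and grown at 37 °C for at least 48 hr. Viability was read as ATP luminescence.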
As to `O=C(CC(NC(=O)c1ccccc1)c1ccccc1)Nc1ccc(F)c(F)c1` (configuration not stated), the Potency entry was “inactive”.
As for `C=CCC[C@H](Cc1ccc(F)cc1)C(=O)OC[C@H](C)NC(=O)[C@H](CC=C)CC(=O)N(CCO)Cc1ccccc1`, the Potency was 14.6 µM (active).
Still for that read-out and setting: with `CCCCCc1c(Cc2ccccc2)ncn1CCc1ccccc1OC` the figure was 2.59 µM (active); with `O=C(CC1CCCCC1)NCc1ccccc1`, “inactive”; with `CN(CCC1CCOCC1)C(=O)CC1C(=O)NCCN1Cc1cccc(F)c1` (configuration not stated), “inactive”.
As for `O=C(O)c1cccc(N=NN2CCCCCC2)c1`, the Potency entry is “inactive”.
Turning to `Cc1cccc(C)c1N1CCN(S(=O)(=O)N2CCCCC2)CC1`, the Potency entry was “inactive”.
Turning to `Brc1ccccc1/C=N/Nc1nc2ccccc2o1`, the Potency entry was “inactive”.
As to `COc1ccccc1NC(=O)c1oc2ccccc2c1NC(=O)COc1ccccc1OC`, the Potency entry is “inactive”.
Still for that read-out and setting: for `COc1cc(C2C3C(=O)N(c4ccccc4)C(=O)C3ON2c2ccccc2)ccc1O` (configuration not stated) the value was “inactive”; for `Cc1cc(C)cc(NC(=O)CSc2nc(=O)n(CCN3CCOCC3)c3c2CCC3)c1`, “inactive”.
The same measure, in the same setting: for `CC1(C)S[C@@H]2[C@H](N=CN3CCCCCC3)C(=O)N2[C@H]1C(=O)O` the value was “inactive”.
For the compound `Cc1cccc(Nc2cc(C)nc(-n3nc(C)cc3C)n2)c1`, the Potency is 3.26 µM (active).
Still for that read-out and setting: with `CSc1nc(-c2ccccc2)nc(C(Cl)Cl)n1` the figure was 1.16 µM (active); with `O=C1OC(C(=O)Nc2cccc(Br)c2)Cc2ccccc21` (configuration not stated), “inactive”.
Same read-out and setting: with `CCCCOC(=O)CSc1ncnc2sc3c(c12)CCC(C)C3` (configuration not stated) the entry was “inactive”; with `COCCNc1ncnc2ccc(-c3ccccc3CN(C)C)cc12`, “inactive”; with `CCNC(=O)C1(C)CCCN(C(=O)c2ccc3ccccc3n2)C1` (configuration not stated), “inactive”.
For the compound `O=C(c1cc2ccccc2o1)N1CCN(c2cccc(C(F)(F)F)c2)CC1`, the Potency entry was “inactive”.
Take `O=C(Cc1ccccc1)N/N=C/c1ccc(Cl)cc1Cl`: the Potency entry was “inactive”.
As to `COc1ccccc1-c1nc(C#N)c(N2CCC(C(N)=O)CC2)o1`, the Potency result was “inactive”.
`COc1ccc2nc(SCc3ccccc3)nc(C)c2c1`: the Potency result is “inactive”.
As to `Cc1cc(=O)oc2c3c(cc(OCC(=O)NCCC(=O)N[C@@H](C)C(=O)O)c12)OC(C)(C)CC3`, the Potency entry was “inactive”.
Still for that read-out and setting: for `C=CCC[C@@H](Cc1ccc(F)cc1)C(=O)O[C@H](CNC(=O)[C@H](CC=C)CC(=O)N(CCO)Cc1ccccc1)c1ccccc1` the value was 18.4 µM (active); for `COc1ccc(NC(=O)CC(NC(C)c2ccccc2)C(=O)O)cc1` (configuration not stated), “inactive”.
In the case of `Cc1ccc(SCC(=O)N2CCN(c3ccc(F)cc3)CC2)cc1`, the Potency result is “inactive”.
In the case of `COC(=O)CNC(=O)c1ccccc1F`, the Potency entry was “inactive”.
As to `CSc1ncccc1C(=O)Nc1cccc(S(=O)(=O)N2CCOCC2)c1`, the Potency result is “inactive”.
In the case of `O=C(CN1C(=O)COc2ccc(Cl)cc21)Nc1ccc(N2CCOCC2)cc1`, the Potency entry was “inactive”.
Same read-out and setting: with `COc1ccc(-c2csc(NC(=O)CCCc3cccs3)n2)cc1` the entry was “inactive”; with `O=C(CN1CCN(S(=O)(=O)c2cc(Cl)ccc2Cl)CC1)c1ccc(O)c(O)c1`, 9.2 µM (active); with `Cc1cc2nnc(SCC(=O)N3CCN(c4ccccc4)CC3)n2c(N)n1`, “inactive”.
As for `COc1cccc(NC(=O)CN(C)C(C)C(=O)Nc2ccc(C#N)cc2)c1` (configuration not stated), the Potency result is “inactive”.
Turning to `Cc1ccc(NC(=O)C(C)c2cccc(C(=O)c3ccccc3)c2)cc1` (configuration not stated), the Potency was 14.6 µM (active).
For the compound `Cc1ccc(-c2ccnc(-n3ncc(C(=O)N(C)Cc4cccc5ncccc45)c3C3CC3)n2)o1`, the activity change, negative = growth inhibition was 10% [at 9.04 µM].
For the compound `O=C(Cn1c(=O)n(Cc2ccccc2)c(=O)c2sc3ccccc3c21)Nc1ccccc1F`, the Potency entry is “inactive”.
In the case of `CSc1n[nH]c(=S)n1N`, the Potency result is “inactive”.
With `CCSc1nnc(SCC(=O)NNC(=O)c2ccccc2F)s1`, the Potency entry was “inactive”.
Still for that read-out and setting: for `CN(Cc1ccc(C(F)(F)F)cc1)C(=O)[C@H]1O[C@@H](n2cnc3c(N)ncnc32)[C@H](O)[C@@H]1O` the value was “inactive”.
The same measure, in the same setting: with `O=C(Cc1ccc(Br)cc1)NCCc1ccccc1` the entry was “inactive”.
The same measure, in the same setting: for `CC1Cc2ccccc2N1CC(=O)Nc1ccc2c(c1)OC(F)(F)O2` (configuration not stated) the value was “inactive”; for `Cn1c(=O)cc(OCC(=O)N2CCN(c3ccccc3F)CC2)c2ccccc21`, “inactive”; for `COC(=O)c1ccc(C(=O)OC)c(NC(=S)N2CCN(c3ccc(F)cc3)CC2)c1`, “inactive”.
Take `Cc1ccccc1S(=O)(=O)NC(=O)C1(C)CCN1C(=O)C1(c2ccccc2)CCCC1` (configuration not stated): the Potency was 14.6 µM (active).
The same measure, in the same setting: for `O=C(NCCc1ccc(F)cc1)c1ccc2nccnc2c1` the value was “inactive”; for `CCC(=O)Nc1nnc(S(=O)(=O)N2CCCc3ccccc32)s1`, “inactive”.
With `O=c1c2ccccc2nnn1CSc1nc2sc3c(c2c(=O)n1CC1CCCO1)CCC3` (configuration not stated), the Potency is 16.4 µM (active).
Still for that read-out and setting: with `CC(C)NC(=O)/C(C#N)=C\c1ccc(N(C)C)c(Br)c1` the entry was “inactive”; with `COc1ccc(C2=NN(C(=O)c3ccccc3C(=O)O)C(c3ccccc3O)C2)cc1` (configuration not stated), “inactive”.
Still for that read-out and setting: with `NC(=O)CSc1nnc(NC(=O)c2ccc3ccccc3c2)s1` the entry was “inactive”; with `CCOc1ccc(NC(=O)c2ccc(NC(=O)CN3C(=O)C(=O)N(CC(C)C)C3=O)cc2)cc1`, “inactive”.
The same measure, in the same setting: with `Cc1ccc(S(=O)(=O)c2c[nH]c3ccc(C)cc3c2=O)cc1` the entry was “inactive”; with `CC(=O)c1c(C)n(-c2ccc(C)cc2)c2ccc(O)cc12`, “inactive”; with `CCC1CCCCN1S(=O)(=O)c1ccc(NC(=O)c2cc(=O)c3ccccc3o2)cc1` (configuration not stated), 3.26 µM (active).
As to `Cc1ccc(N2CCN(C(=O)CCc3c(C)nc4c(c3C)c(=O)n(C)c(=O)n4C)CC2)c(C)c1`, the Potency entry was “inactive”.
With `Cc1csc(NC(=O)NC2(C(F)(F)F)Oc3ccccc3O2)n1`, the Potency is 20.6 µM (active).
Consider `COc1ccc(SCc2cc(=O)c3ccc(C)c(C)c3[nH]2)cc1`, for which the Potency result was “inactive”.
For `Cc1ccc(C23CC4CC(CC(C(=O)NCC(=O)O)(C4)C2)C3)cc1`, the Potency entry is “inactive”.
Same read-out and setting: for `Cc1ccc(C(=O)N/C(=C/c2cccnc2)C(=O)O)cc1` the value was “inactive”; for `O=C(CCS(=O)(=O)c1ccccc1)NC1CCCC1`, “inactive”; for `COc1cc(S(=O)(=O)N2CCN(C(=O)C3CC3)CC2)ccc1NC(C)=O`, “inactive”.
The same measure, in the same setting: for `COCC(C)NCc1cc(Br)ccc1OC` (configuration not stated) the value was “inactive”; for `COc1ccccc1NC(=O)C[n+]1ccccc1`, “inactive”.
The same measure, in the same setting: for `NC(=O)N1CCc2ccccc21` the value was “inactive”; for `O=S(=O)(c1ccccc1)c1nc(-c2ccc(Cl)cc2Cl)oc1N1CCCCC1`, 14.6 µM (active); for `C[C@H]1COc2cc(N3CCSCC3)ccc2S(=O)(=O)N1`, “inactive”.
For the compound `CC(NC(=O)CCc1cn(Cc2ccccc2Cl)c2ccccc12)c1ccccc1` (configuration not stated), the Potency was 20.6 µM (active).
`Cc1ccc2c(c1)N(CC(=O)N1CCC(C)CC1)C(=O)c1cccnc1O2`: the Potency result was “inactive”.
Same read-out and setting: for `C[C@H](CO)N1C[C@H](C)[C@@H](CN(C)S(=O)(=O)c2ccc(F)cc2)Oc2c(NC(=O)Nc3ccccc3)cccc2C1=O` the value was “inactive”; for `O=C(COC(=O)CNC(=O)C1CCCCC1)NCc1ccccc1`, “inactive”; for `O=C(Nc1ccccc1)/C(=C\c1ccco1)NC(=O)c1ccco1`, “inactive”.
Turning to `CCOC(=O)CC1C(=O)NCCN1C(=O)COc1ccc(Br)cc1C` (configuration not stated), the Potency entry is “inactive”.
Still for that read-out and setting: with `CC(C)Oc1ccc(C(=O)NCC(=O)Nc2ccc3c(c2)CCC3)cc1` the entry was “inactive”.
The same measure, in the same setting: for `Cc1nnc(-c2ccc(Oc3ccc(C)c(C)c3)c([N+](=O)[O-])c2)o1` the value was 16.4 µM (active); for `CCOC(=O)C1CCCN(S(=O)(=O)c2ccc3c(c2)C(C)(C)C(=O)N3C)C1` (configuration not stated), “inactive”; for `Cc1cc2cc3c(N)[nH]nc3nc2cc1C`, “inactive”.
For the compound `CNC(=O)N1c2ccccc2C=Cc2ccccc21`, the Potency result is “inactive”.
Same read-out and setting: with `COc1cc(CC(=O)Nc2nc(-c3ccc(F)c(F)c3)cs2)cc(OC)c1OC` the figure was 7.31 µM (active); with `COc1ccc(Cl)cc1NC(=O)CN(C)C(=O)c1ccc2n[nH]nc2c1`, “inactive”; with `COC(=O)c1sc(NC(=O)c2ccc(OC)cc2OC)nc1C`, “inactive”.
The same measure, in the same setting: for `O=C(NNC(=S)Nc1ccc(Br)cc1Cl)c1ccco1` the value was “inactive”; for `COc1ccc(NC(=O)CSc2nncc(=O)n2N)cc1OC`, “inactive”; for `Cc1ccc(C(=O)NCCNC(=O)c2cnccn2)cc1`, “inactive”.
The same measure, in the same setting: with `Nc1ccccc1/C=N\N=C/c1ccccc1N` the entry was “inactive”; with `COC(=O)C1=CN(Cc2ccc(OC)c(OC)c2)C=C(C(=O)OC)C1c1cccs1`, “inactive”; with `CCCCN1C(N)=NC[C@@H]1Cc1ccccc1`, 7.31 µM (active).
In the case of `N#C/C(=C\c1ccc(O)c(O)c1)C(=O)NCc1ccccc1`, the Potency is 29.9 µM (active).
As to `COc1cccc(NC(=O)NCc2ccc(F)cc2)c1`, the Potency entry was “inactive”.
On the same count and under the same terms, for `Cc1ccc(S(=O)(=O)c2nnn3c2nc(N2CCN(c4ccccn4)CC2)c2ccccc23)cc1` the value was “inactive”; for `COc1ccc(CCNC(=O)c2c3c(nc4ccccc24)C(=O)N(C2CCCCC2)C3)cc1OC`, 20.6 µM (active).
Still for that read-out and setting: for `O=C(NC(=S)Nc1ccccc1N1CCCCC1)c1ccc(F)cc1` the value was “inactive”; for `COc1ccccc1CNS(=O)(=O)c1cc2c3c(c1)CCC(=O)N3CCC2`, “inactive”; for `COc1ccc(C(=O)NC(C)c2nccs2)cc1OC1CCN(C(C)C)CC1` (configuration not stated), “inactive”.
Turning to `CCN(CC)S(=O)(=O)c1cccc(C(=O)NCC(=O)OCC(=O)NCc2ccccc2)c1`, the Potency entry is “inactive”.
As for `CC1(C(=O)NCc2ccc3c(c2)OCO3)CCN1C(=O)Cc1cccs1` (configuration not stated), the Potency entry was “inactive”.
On the same count and under the same terms, with `N#Cc1ccc(/C=C2\CCn3c2nc2cc(C(=O)O)ccc2c3=O)cc1` the entry was “inactive”.
The same measure, in the same setting: with `Cc1ccc(/C=N/NC(=O)C(NC(=O)c2ccccc2)c2n[nH]c(=O)c3ccccc23)cc1` (configuration not stated) the entry was “inactive”.
